# Compound activity as filed in PubChem.
# TSHR antag = human thyrotropin receptor antagonism. P16473. TSHR-expressing cells, TSH-stimulated cAMP HTRF, 2 h; hits give low values. activity change, negative = inhibition, % at 11.5 µM. hit rate 0.2% among 330,000. AID 504810;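 active = activity change below a set negative limit, meaning inhibition stronger than a set level, cut at about -70% in these data; inconclusive = activity change between two set negative limits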
# Target sequence (P16473 whole entry, looked up): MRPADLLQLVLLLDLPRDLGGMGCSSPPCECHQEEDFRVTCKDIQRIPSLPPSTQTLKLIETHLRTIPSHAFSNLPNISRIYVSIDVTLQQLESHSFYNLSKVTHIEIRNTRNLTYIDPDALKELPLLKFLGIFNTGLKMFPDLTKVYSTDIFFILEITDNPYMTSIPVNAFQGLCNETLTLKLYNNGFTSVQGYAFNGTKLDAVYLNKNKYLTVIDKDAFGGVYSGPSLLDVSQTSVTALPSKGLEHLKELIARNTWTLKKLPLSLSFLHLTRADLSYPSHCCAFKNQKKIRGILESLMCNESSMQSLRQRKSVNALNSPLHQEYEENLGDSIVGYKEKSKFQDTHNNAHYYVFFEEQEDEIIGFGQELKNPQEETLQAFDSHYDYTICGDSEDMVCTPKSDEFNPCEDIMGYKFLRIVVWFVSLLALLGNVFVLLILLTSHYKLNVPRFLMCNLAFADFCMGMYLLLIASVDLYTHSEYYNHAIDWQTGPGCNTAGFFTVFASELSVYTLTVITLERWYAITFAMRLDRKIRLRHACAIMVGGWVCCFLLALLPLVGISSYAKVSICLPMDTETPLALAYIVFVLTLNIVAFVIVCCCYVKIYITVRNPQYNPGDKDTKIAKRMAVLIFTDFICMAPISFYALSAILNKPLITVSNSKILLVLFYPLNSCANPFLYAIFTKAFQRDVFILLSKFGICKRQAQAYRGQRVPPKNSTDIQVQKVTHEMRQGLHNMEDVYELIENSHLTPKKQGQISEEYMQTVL
#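 Read-out is FRET at 665 nm (cryptate excitation 337 nm) from a cryptate-tagged anti-cAMP antibody, competed by cell cAMP against cAMP-d2. Compounds are tested on freshly harvested TSHR cells challenged with 4nM TSH (EC80) for 2 hours at 37 deg C.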
# ELG1 repair inh = ELG1-dependent DNA repair inhibition. AID 504467. hit rate 2.3% among 330,000. HEK293T ELG1-luciferase reporter, luminescence, 16 h; DNA damage induced by 5-fluorouridine. Potency, µM (titrated, usually from 46.1 µM), usual class: inhibitors; also: nearly all actives have a fitted effect of over 55% in size
#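 DMSO vehicle served as the neutral condition. Each well held 2,000 cells given 5-fluorouridine plus compound; after 16 hr at 37 °C/5% CO2, ONE-Glo was added and luciferase measured 30 min later.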
# RORgamma inh = ROR gamma (mouse) transcription inhibition; P51450; Drosophila S2 Gal4-RORgamma UAS-luciferase reporter, 20 h; Potency, µM (doses to about 53.6 µM), most hits filed as inhibitors; hit rate 5.4% among 310,000; AID 2551; also: nearly all actives have a fitted effect of over 60% in size
#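 Luminescence from a UAS-regulated Photinus luciferase reporter in stably transfected Drosophila Schneider cells is measured; decreased signal marks ROR gamma inhibition. Fusion expression is induced by 700 uM copper sulfate for 20 hr.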
# Gal4-VP16 FLuc = inhibits Gal4-VP16 luciferase reporter, ROR gamma counter-screen; AID 2546; Drosophila S2 Gal4-VP16 UAS-luciferase, luminescence, 20 h; Potency, µM (highest dose often 53.6 µM), most hits filed as inhibitors; hit rate 3.5% among 310,000;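 also: Gal4-VP16 expression switched on by copper sulfate through the metallothionein promoter; nearly all actives have a fitted effect of over 50% in size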
# FBPA coupling cs = counter-screen for Giardia aldolase inhibitors: coupling enzyme system. coupling enzyme system counterscreen, AmpLite Red fluorescence. hit rate 0.67% among 290,000. activity change, negative = inhibition, % at 58.2 µM, hits read low. AID 2472; in the data active = activity change below about -30%
#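 Final compound at 57.5 uM, incubated 10 min at RT with coupling enzyme reagent (glyceraldehyde-3-phosphate), then 20 min with substrate and AmpLite Red detection. Fluorescence read at 525/598 nm; tests interference with the coupling assay, not aldolase inhibition.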
# Hits are given with their value; . = inactive; ? = inconclusive; / = no result shown; ! = not confirmed by another sample; [ ] = dose if it differs, or a comment. A selection: hits, their analogues and other compounds. The true share with any hit is near 8%. Unless noted, calls follow the shape of the dose curve; as a rule, active = well fitted curve in the direction sought with a large enough effect; inconclusive = small, poorly fitted or top-dose-only effect, or another doubt; inactive = no such curve, though single readings can be large; an effect the other way counts as inactive or inconclusive.
SMILES,TSHR antag,ELG1 repair inh,RORgamma inh,Gal4-VP16 FLuc,FBPA coupling cs
Cc1cc(SCC(=O)N/N=C/c2ccco2)nc2ccccc12,.,.,.,.,-32.0
Cc1nc2ccccc2n1CC(O)Cn1c(C(F)(F)F)nc2ccccc21 (stereo not given),.,?,.,.,.
CC(C)C(=O)c1cc2c(cc1NC(=O)Nc1cccc3ccccc13)OCCO2,.,23µM,.,.,.
CN(C)c1ccc(/C=N/NC(=O)CN2CCCCC2)cc1Br,.,.,.,.,.
CC(C)CN(C(=O)COC(=O)CCc1nc2ccccc2s1)c1c(N)n(Cc2ccccc2)c(=O)[nH]c1=O,.,.,/,/,/
CC1CCCCC1NC(=S)Nc1ccc(Cl)cc1Cl (stereo not given),.,.,3.55µM,?,.
CC(C)(C)c1ccc(C(=O)NNC(=S)NCc2ccco2)cc1,.,.,10µM,.,.
COC(=O)NC(CC(C)=O)c1ccc2c(c1)OCO2 (stereo not given),/,/,.[10 µM],.[10 µM],.
COc1ccc(C)cc1NC(=S)N1CCN(c2ccccn2)CC1,.,.,?,?,.
CC1Cc2nc(SCC(=O)Nc3ccc4c(c3)OCO4)n(CCc3ccccc3)c(=O)c2S1 (stereo not given),.,13µM,?,.,.
CC(C)c1ccc(/C=C2\NC(=S)N(Cc3cccnc3)C2=O)cc1,.,.,7.94µM,.,.
O=C(Nc1ccccc1)Nc1cccc(C(F)(F)F)c1,.,.,?,.,.
O=C(c1csnn1)N1CCC2(CCN(Cc3ccccc3)CC2)CC1,/,/,.,.,.
O=C(COc1cc2oc(=O)c3c(c2cc1Cl)CCC3)NCc1ccccn1,.,.,.,.,.
CCc1cccc(CC)c1NC(=S)NCc1ccc2c(c1)OCO2,.,.,8.9µM,?,.
CC(=O)c1ccc(N2CCN(CC(=O)Nc3ccccc3C(=O)NC3CC3)CC2)c(F)c1,.,?,/,/,/
Cc1ccc(NC(=S)N2CCN(c3ccccn3)CC2)cc1C,.,.,?,13µM,.
COc1ccc(Cn2c(=S)[nH]c3ccccc3c2=O)cc1,.,.,8.91µM,10µM,.
CCN1CCN(c2c(C=O)c(Cl)nc3ccc(OC)cc23)CC1,.,?,.,.,.
CC(C)Nc1nc(Oc2cccc(Cl)c2Cl)cc(C(F)(F)F)n1,.,.,?,?,.
CCOC(=O)C1=CC(OC(CC)CC)C(NC(C)=O)C(N)C1 (stereo not given),/,/,.,.,.
Cc1cc(C)cc(NS(=O)(=O)c2ccc(NC(=S)NC(=O)c3cccs3)cc2)c1,.,.,0.794µM,1µM,.
CC(=O)Nc1ccc(NC2=C(Cl)C(=O)c3ccccc3C2=O)cc1,.,?,?,.,.
N#Cc1c(SCC(=O)Nc2ccccc2)nsc1SCC(=O)Nc1ccccc1,.,.,?,?,.
O=C(N/N=C/c1cc(Cl)ccc1O)c1ccccc1Br,.,?,0.71µM,1.3µM,.
SMILES,TSHR antag,ELG1 repair inh,RORgamma inh,Gal4-VP16 FLuc,FBPA coupling cs
O=C(CCc1ccccc1)NNC(=O)COc1ccc([N+](=O)[O-])cc1,.,.,.,.,/
CC(C)(C)NCC(O)COc1ccc(NC(=O)NC2CCCCC2)cc1 (stereo not given),/,/,.,.,/
O=C(NCc1ccc(Cl)cc1)C1CCN(C(=O)c2ccc(Cl)cc2)CC1,.,.,/,/,/
C=CC[n+]1c(-c2ccc(OCC)cc2)csc1NNC(=O)Nc1ccccc1,.,?,16µM,?,.
C=CCNC(=S)N/N=C/c1ccc(C)cc1C,.,?,0.447µM,?,.
CCCn1nnnc1NC(=O)c1ccc2ccccc2c1,.,?,1.6µM,1µM,.
C=CCOc1ccc(/C=C/C(=O)OCC(=O)N2CCC(c3ccccc3)=N2)cc1,.,?,/,/,/
COc1cc(CN(C2CCCCC2C)S(=O)(=O)c2ccc(S(=O)(=O)NC3CC3)cc2)cc(OC)c1OC (stereo not given),.,18µM,.[10 µM],.,.
Cc1cccc(NC(=S)N2CCN(c3ccccc3F)CC2)c1C,.,.,8.91µM,10µM,.
CSc1nsc(SC)c1C(=O)N1CCN(S(=O)(=O)c2ccc(C)cc2)C1C(C)C (stereo not given),.,18µM,.,.,.
Cc1ccccc1NC(=O)COC(=O)c1ccc(S(C)(=O)=O)c([N+](=O)[O-])c1,.,?,14.1µM,?,.
COc1ccc(-c2ccc(C(C)=O)cc2)cc1[C@H]1[C@@H]2C=CCC[C@@]2(C)C(=O)N1Cc1ccccc1,.,21µM,.,.,.
COc1c2c(cc3c1C(CC(O)Cc1ccccc1)N(C)CC3)OCO2 (stereo not given),.,.,.,.,.
CN1CCN(C(=S)c2ccc(OCC(=O)Nc3cccc(C(F)(F)F)c3)cc2)CC1,.,18.4µM,?,?,.
CC(=O)Nc1ccc(OCC(O)Cn2c3ccccc3c3ccccc32)cc1 (stereo not given),.,18.4µM,?,.,.
CC1=NN(C(=O)c2ccc(Cn3cc(Br)c([N+](=O)[O-])n3)o2)C(O)(C(F)(F)F)C1 (stereo not given),.,.,4.5µM,11µM,.
COc1ccc(CNc2ncnc3ccc(-c4ccc(C(=O)N(C)C)cc4)cc23)c(OC)c1,/,/,.,.,.
CCCN(CC(=O)Nc1cc(Cl)cc(Cl)c1)CC(=O)Nc1ccc(F)c(F)c1F,.,?,?,22.4µM,.
COc1ccc(-n2c(NC(=O)c3ccco3)c(C#N)c3nc4ccccc4nc32)cc1,.,?,.,.,-51.9
O=c1cc(O)n(-c2ccccc2)c(=S)[nH]1,.,.,.,.,.
CC(=O)Nc1ccc(C(=O)Nc2ccc(S(=O)(=O)N3CCCC3)cc2)cc1,.,?,.,.,.
NNc1nc(-c2ccccc2)c2ccccc2n1,.,.,7.9µM,?,.
Cc1ccc(-c2cnn3c(N4CCOCC4)cc(C)nc23)cc1,.,?,.,.,.
CCOc1ccc(NC(=S)N(Cc2ccc(N(C)C)cc2)Cc2ccco2)cc1,.,?,?,32µM,.
COc1ccc(CCNC(=O)Nc2ccc(F)cc2F)cc1OC,.,.,.,.,.
O=C(CSc1cc(Cl)ccc1Cl)NC1CCCC1,.,.,.,.,.
CC1=C/C(=N\NC(=O)c2ccc(O)cc2)CC1,.,?,13µM,?,.
CCS(=O)(=O)c1c([N+](=O)[O-])ncn1C,.,.,?,10µM,.
COc1ccc(OC)c(NC(=O)CSc2nnc(CNC(=O)c3cc(OC)c(OC)c(OC)c3)o2)c1,.,.,.,.,/
